Most compounds without a hit are left out; they make up all but 2.4% or so of the library.
Rango-impB inh: qHTS Assay for Inhibitors of Rango (Ran-regulated importin-beta cargo) - Importin beta complex formation | Importin subunit beta-1 (Homo sapiens), Q14974 | Rango CFP/YFP FRET sensor + importin beta, 45 min | Potency, µM (doses to about 92.2 µM), for the others: at the top dose inhibition of complex formation | actives 0.031% (n = 340,000) | AID 540263, 2011;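 also: 0% = DMSO wells and 100% = buffer wells lacking importin beta; nearly all actives have a fitted effect of over 15% in size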
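FRET biosensor (snurportin 1 IBB flanked by EYFP and cerulean), 50 nM, with compound 5 min, then 0.125 microM importin beta in PBS, 1 mM DTT, 0.02% Tween-20, 0.1% BSA. CFP/YFP ratio read after 45 min at room temperature; pre-read flags interference.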
TDP1 block: qHTS Assay for Inhibitors of Tyrosyl-DNA Phosphodiesterase (TDP1) | Tyrosyl-DNA phosphodiesterase 1 (Homo sapiens), Q9NUW8 | AID 485290, 2010 | recombinant TDP1, AlphaScreen DNA substrate cleavage | Potency, µM (top dose mostly 130 µM), inactives show top-dose activity change, negative = inhibition, usual class: inhibitors | actives 0.28% (n = 350,000); active = well fitted curve in the direction sought with a large enough effect; inconclusive = small, poorly fitted or top-dose-only effect, or another doubt; inactive = no such curve, though single readings can be large; an effect the other way counts as inactive or inconclusive; also: % is scaled to controls: 0 for no effect and ±100 for the full control effect; nearly all actives have a fitted effect of over 40% in size
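E. coli-derived human Tdp1, 1 nM final. Cpd preinc 15 min RT; substrate 15 nM final, 5 min RT; AS bead mix 10 ug/ml final, 10 min RT. Signal loss = tyrosine-FITC cleavage. No-enzyme wells = max signal.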
ClpP mod: qHTS Assay for Activators of ClpP | AID 651965, 2013 | Potency, µM (doses to about 57.5 µM), for the others: top-dose activity change, negative = active | ATP-dependent Clp protease proteolytic subunit (Bacillus subtilis (strain 168)), P80244 | purified B. subtilis ClpP, FRET peptide cleavage, 20 min | actives 1.9% (n = 340,000); active = well fitted falling curve with a large enough effect; inconclusive = small, poorly fitted or top-dose-only effect; inactive = no such curve, though single readings can be large or run the other way; also: the source files actives as falling curves though it sought activators and does not explain the sign; nearly all actives have a fitted effect of over 65% in size
Target sequence (P80244 whole entry, looked up): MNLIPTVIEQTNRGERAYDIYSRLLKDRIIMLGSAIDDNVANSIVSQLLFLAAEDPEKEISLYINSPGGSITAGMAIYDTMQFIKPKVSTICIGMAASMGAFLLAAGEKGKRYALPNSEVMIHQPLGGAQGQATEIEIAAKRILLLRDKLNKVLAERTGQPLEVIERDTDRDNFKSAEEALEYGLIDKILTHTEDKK
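Purified B. subtilis ClpP, 10 microg/mL final in Tris/HCl pH8 with KCl, BSA, glycerol and Tween-20, cleaved an Abz/nitrotyrosine-quenched decapeptide. Fluorescence (ex 320, em 430) was read at 0 and 20 min at room temperature. Delta was normalized to 5.8 microM ADEP and DMSO/no-enzyme controls.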
ALOX12 inh: Primary qHTS assay for inhibitors of human arachidonate 12S-lipoxygenase (ALOX12): Round 2; actives 1.1% (n = 580,000); Potency, µM (highest dose often 108 µM), for inactives: at the highest dose activity change, negative = inhibition, most hits filed as inhibitors; purified 12hLO, xylenol orange hydroperoxide absorbance; active = well fitted curve in the direction sought with a large enough effect; inconclusive = small, poorly fitted or top-dose-only effect, or another doubt; inactive = no such curve, though single readings can be large; an effect the other way counts as inactive or inconclusive; also: % is scaled to controls: 0 for no effect and ±100 for the full control effect
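Purified human 12hLO (150 nM final) in 25 mM Hepes, 0.01% Triton X-100, pH 7.0 was preincubated 15 min at room temperature with compound. Then 40 uM arachidonic acid was added, 30 min. Hydroperoxide was read by Fe-XO absorbance ratio 573/405 nm.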
Rango dissoc inh: qHTS Assay for Inhibitors of RanGTP induced Rango (Ran-regulated importin-beta cargo) - Importin beta complex dissociation; Snurportin-1 (Homo sapiens) + GTP-binding nuclear protein Ran (Homo sapiens) + Importin …; Potency, µM (series often up to 46.1 µM), for the others: at the top dose activity change, negative = inhibition; Biochemical FRET Rango-importin beta, RanGTP-induced dissociation; actives 0.071% (n = 340,000); also: % of control where 0% means no effect; nearly all actives have a fitted effect of over 45% in size
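FRET read at 45 min, room temperature: inhibitors block the CFP/YFP signal rise when RanGTP (0.6 uM Ran, 2 mM GTP, 0.2 uM RCC1) frees Rango (0.1 uM) from importin beta (0.25 uM). Pre-read after 5 min compound exposure flags interference.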
PTAP TSG101 blk: qHTS Assay for Iinhibitors of HIV-1 Budding by Blocking the Interaction of PTAP/TSG101 | 340,000 tested, under 10 active | Tumor susceptibility gene 101 protein (Homo sapiens), Q99816 | AID 493005, 2010 | Potency, µM (top dose mostly 115 µM), without a hit: at the highest dose activity change, negative = inhibition, hits mostly inhibitors | Fluorescence polarization, FITC-PTAP peptide / Tsg101 binding; active = well fitted inhibition curve with a large enough effect in the main read-out, with a control signal flat, not every such curve was filed as active; inconclusive = small, poorly fitted or top-dose-only effect, or effect the other way, or a change in a side signal; inactive = no such curve, though single readings can be large or run the other way; also: % of control where 0% means no effect
Target sequence (Q99816 whole entry, looked up): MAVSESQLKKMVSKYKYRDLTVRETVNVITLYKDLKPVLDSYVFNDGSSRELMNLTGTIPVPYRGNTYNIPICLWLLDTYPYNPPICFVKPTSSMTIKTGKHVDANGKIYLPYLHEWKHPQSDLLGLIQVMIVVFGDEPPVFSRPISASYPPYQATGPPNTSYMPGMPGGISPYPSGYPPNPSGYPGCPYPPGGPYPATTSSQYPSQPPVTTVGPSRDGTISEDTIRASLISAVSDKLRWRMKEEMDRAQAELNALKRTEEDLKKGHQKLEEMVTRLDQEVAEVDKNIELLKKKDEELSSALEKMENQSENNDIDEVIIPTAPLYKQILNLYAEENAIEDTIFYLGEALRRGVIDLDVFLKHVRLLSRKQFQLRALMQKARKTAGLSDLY
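FP read-out: FITC-PTAP peptide, 50 nM final, binding Tsg101 binding domain, 10 uM final; 20 min, r.t.; 10 mM HEPES pH 7.5, 0.15 M NaCl, 0.01% Tween 20, 3 mM EDTA, 0.1 mM TCEP.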
Starred values were filed as active, the others as inactive; u = inconclusive; x = no result given; ! = a repeat was not active; [ ] = remark or other dose. Unless noted, calls follow the shape of the full dose curve. Potency is read from the fitted curve at half-maximal effect.

SMILES	Rango-impB inh	TDP1 block	ClpP mod	ALOX12 inh	Rango dissoc inh	PTAP TSG101 blk
O=C(COC(=O)c1ccc(Cl)c(S(=O)(=O)N2CCCCCC2)c1)NCc1ccccc1	x	x	0%	-8%	x	x
COc1ccc(/C=C/c2ccc3ccccc3n2)cc1OC	x	x	4%	28µM*	x	x
COc1cccc(Nc2nnc(SCc3nc4ccccc4s3)s2)c1	0%	3%	-3%	1%	0%	0%
Cc1cccc(C(=O)Nc2ccc(-c3nc4ccccc4s3)cc2Cl)c1	x	-2%	25µM*	5%	x	x
O=C(CSC1=NC2(CCCCC2)Nc2ccccc21)Nc1ccc2c(c1)OCO2	x	x	x	-23%	x	x
Cc1ccc(-c2nc(C#N)c(NCc3ccco3)o2)cc1	0%	7%	20µM*	u	0%	-10%
CCCCCNC(=O)C(c1ccccc1)n1c(=O)c(-c2cc3ccccc3[nH]2)nc2ccccc21 (stereo unspecified)	x	x	u	-1%	x	x
Cc1ccc(C(=O)N/C(=C\c2ccc(Br)cc2)c2nc(=S)[nH][nH]2)cc1	0%	8%	-1%	16µM*	-14%	-9%
CCC(C)NC(=O)C1=Cc2sc3c(c2CS1)CCCC3 (stereo unspecified)	x	x	x	14µM*	x	x
O=C1NCc2ccccc2CC12CCN(Cc1ccc(-c3ccccc3)cc1)C2 (stereo unspecified)	x	x	x	40µM*	x	x
Cc1cccc(CNC(=O)c2c3n(c(C)cc2=O)-c2ccccc2SC(c2ccsc2)C3)n1 (stereo unspecified)	x	x	x	14%	x	x
NC[C@H]1O[C@@H](CO)[C@@H](O)[C@H]1N1CCN(c2ncccn2)CC1	x	x	x	20µM*	x	x
CCOC(=O)c1cc(-c2ccc(OC(F)F)cc2)nc2c1c(=O)[nH]c(=O)n2C	-5%	-2%	3.5µM*	3%	15%	-2%
COc1ccc(N2CCN(CCNC(=O)CCCn3c(=O)[nH]c4cc(Cl)ccc4c3=O)CC2)cc1	0%	5%	28µM*	30%	1%	-1%
COc1ccc(NC(=O)c2ccc3c(c2)NC(C)(COCC2CC2)CO3)cc1OC (stereo unspecified)	x	x	x	-8%[176 µM]	x	x
O=C(O)C1=NOC2CN(Cc3coc(-c4ccccc4)n3)CC12 (stereo unspecified)	x	x	x	-8%[6.33 µM]	x	x
CC(C)(C)c1ccc(O)c(N=Cc2cc3c(cc2[N+](=O)[O-])OCO3)c1	3%	x	x	35µM*	2%	-1%
FC(F)(F)c1ccccc1-c1cncnc1NCc1cccnc1	x	x	x	-28%	x	x
O=C(COc1ccc2c(c1)C(=O)CC1(CCCCC1)O2)NCc1ccccc1	3%	3%	-17%	-23%	4%	-5%
O=C(Cn1c(=O)oc2ccccc21)N1CCC(c2noc(-c3ccncc3)n2)C1 (stereo unspecified)	x	x	x	18%	x	x
N#Cc1nc(-c2ccco2)oc1NCCCN1CCOCC1	2%	5%	3.5µM*	-7%	19%	-7%
C=CCNC(=S)N/N=C(\C)c1ccc(OC)cc1	0%	6%	x	40µM*	-14%	0%
Cc1c(O)ccc2c(CN3CCN(CCc4ccncc4)CC3)cc(=O)oc12	x	x	x	13%	x	x
Cc1ccc(S(=O)(=O)NNC(=O)c2cc3cc4ccccc4nc3s2)cc1	3%	6%	-7%	u	13%	-6%
Brc1ccccc1/C=N/Nc1nncc2ccccc12	x	x	x	-4%	x	x
SMILES	Rango-impB inh	TDP1 block	ClpP mod	ALOX12 inh	Rango dissoc inh	PTAP TSG101 blk
COc1cc(F)ccc1-c1ccnc2nc(C3CCCO3)nn12 (stereo unspecified)	x	x	x	27%	x	x
Cc1sc2ncnc(Sc3ccccc3C(=O)Nc3ccc(C#N)cc3)c2c1C	-1%	0%	-6%	-27%	39%	0%
Cc1ccc(-c2nc(SCC(=O)NCC3CCCO3)c(-c3ccc(Cl)cc3)[nH]2)cc1 (stereo unspecified)	1%	-5%	-21%	10%	1%	-2%
Cc1nnc2c3ccccc3c(-c3cccc4ccccc34)nn12	-3%	0%	-3%	26%	1%	-4%
CO[C@H]1[C@H](NC(=O)c2ccc3nc[nH]c3c2)c2ccccc2C12CCNCC2	x	x	x	-3%	x	x
CCNC(=O)COC(=O)c1ccc(-c2nc3ccccc3s2)s1	1%	-1%	5%	-8%	-4%	0%
O=C1C(n2ccc3ccccc32)c2cccc(F)c2N1Cc1ccc(C(F)(F)F)cc1 (stereo unspecified)	x	x	x	45µM*	x	x
Fc1ccc(/C=C\c2nccc3c2[nH]c2ccccc23)cc1	u	x	4%	-15%	u	-2%
O=C(Nc1cccc(S(=O)(=O)Nc2ccccc2F)c1)c1ccco1	6%	1%	-2%	-5%	-4%	-2%
COc1cccc2c(=O)c(C/C=C(/C)Cl)c(C)[nH]c12	8%	2%	16µM*	-17%	18%	-6%
CCN1C(=O)C(Cc2cc(OC)c(OC)cc2OC)c2ccccc21 (stereo unspecified)	x	x	x	-17%	x	x
O=C1/C(=C/C=C/c2ccco2)SC(=S)N1c1ccc(O)cc1	-4%	x	-3%	-16%	-2%	0%
COc1ccc(-c2cn(C)c(=O)n3cc(COc4ccccc4)nc23)cn1	x	x	x	5%[176 µM]	x	x
Cc1ccc2c(=O)c(-c3nc(-c4ccc(Cl)cc4)no3)cn(CC(=O)NCc3ccco3)c2n1	x	x	x	20µM*	x	x
Cc1nnc2sc(-c3cccc4ccccc34)nn12	-2%	1%	22µM*	-2%	-14%	-1%
O=C(Nc1ccccc1F)c1coc(=O)c(Br)c1	-1%	20µM*	x	u	0%	0%
Cc1ccc2[nH]c3c(=O)n(CCCN4CCOCC4)cnc3c2c1	-1%	2%	14µM*	0%	-8%	-5%
O=C(CSc1ccc(-c2ccco2)nn1)c1ccc(F)cc1	-4%	-12%	1%	28µM*	-9%	-4%
COc1ccc(CNC(=O)N2CCN(S(=O)(=O)c3ccc(Cl)c(Cl)c3)CC2)cn1	x	x	x	37%	x	x
O=C(COc1ccc(F)cc1)Nc1ccc(-c2nnc3n2CCCC3)cc1	x	x	x	32µM*	x	x
Cc1[nH]c2ccc(F)cc2c1C=O	x	x	x	5%	x	x
COc1ccc2oc(C(=O)OCC(=O)NC3CCCCC3)c(C)c2c1	-1%	-3%[0.505 µM]	16µM*	-4%	-12%	0%
Cc1ccc2nc(N3C(=O)C(O)=C(C(=O)c4ccc(C)o4)C3c3ccco3)sc2c1 (stereo unspecified)	u	-9%	0%	0.56µM*	u	-8%
CC(C)CNC1(Cc2cc(-c3ccc(F)cc3)on2)COC1	x	x	x	15%[176 µM]	x	x
Cc1cccc(NC(=S)Nc2cccc3ccccc23)c1	-2%	4%[56.1 µM]	3%	u	1%	-6%
